# Measured values from PubChem BioAssay (NCATS).
# Records with an inconclusive call do not appear. Values without a mark were called inactive. Calls of active or inactive are those of the source. Calls come from the whole dose curve; as a rule, active = well fitted inhibition curve with a large enough effect; inconclusive = small, poorly fitted or top-dose-only effect; inactive = flat fitted curve, though single readings scatter.
# Legend:
# PC26 = assay: qHTS profiling for inhibitors of Plasmodium falciparum proliferation (AID 504749); details: P. falciparum in erythrocytes, SYBR Green DNA, 72 h; series mostly up to 28.7 µM
# Procedure, shortened: (§1)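 Quantitative HTS: compounds pinned into medium, infected erythrocytes added (0.3% parasitemia, 2.5% hematocrit), 72 h culture at 37 C under 5% CO2. Saponin/Triton lysis with SYBR Green I, overnight RT, then fluorescence read.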
# SC27B = assay: as above; details: P. falciparum in erythrocytes, SYBR Green DNA, 72 h; series mostly up to 28.7 µM
# Procedure, shortened: as §1
# TAB109 = assay: as above; details: P. falciparum in erythrocytes, SYBR Green DNA, 72 h; series mostly up to 28.7 µM
# Procedure, shortened: as §1
# TAB113 = assay: as above; details: P. falciparum in erythrocytes, SYBR Green DNA, 72 h; series mostly up to 28.7 µM
# Procedure, shortened: as §1
# TAB165 = assay: as above; details: P. falciparum in erythrocytes, SYBR Green DNA, 72 h; series mostly up to 28.7 µM
# Procedure, shortened: as §1
# W2 = assay: as above; details: P. falciparum in erythrocytes, SYBR Green DNA, 72 h; series mostly up to 28.7 µM
# Procedure, shortened: as §1
# CRL-7250 = normal cell line; assay: Cytotoxic Profiling of Annotated Libraries Using Quantitative High-Throughput Screening (AID 1296008); details: Five cell lines viability, CellTiter-Glo ATP luminescence, 48-72 h; max response: stronger effect = lower value; for max response: % is set by controls: 0 for no effect and ±100 for the full control effect
# Procedure, shortened: (§2)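 Compounds were pin-transferred onto cells and incubated 48 or 72 hr at 37 degree Celsius, 95% humidity. CellTiter-Glo was added, plates sat 10 min at room temperature, then ATP-coupled luminescence was imaged as the viability read-out.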
# HEK293 = assay: as above; details: Five cell lines viability, CellTiter-Glo ATP luminescence, 48-72 h; max response: stronger effect = lower value
# Procedure, shortened: as §2
# PC49 = assay: qHTS profiling for inhibitors of Plasmodium falciparum proliferation (AID 504749); details: P. falciparum in erythrocytes, SYBR Green DNA, 72 h; series mostly up to 28.7 µM
# Procedure, shortened: as §1
# HaCat = assay: Cytotoxic Profiling of Annotated Libraries Using Quantitative High-Throughput Screening (AID 1296008); details: Five cell lines viability, CellTiter-Glo ATP luminescence, 48-72 h; max response: stronger effect = lower value; for max response: % is set by controls: 0 for no effect and ±100 for the full control effect
# Procedure, shortened: as §2
# Note: nearly all actives have a fitted effect of over 60% in size.
# Potency is the fitted concentration of half-maximal effect.
compound,measurement,setting,value
CCN(CC)CCNc1ccc(CO)c2sc3ccccc3c(=O)c12,Potency,PC26,7.57 µM (active)
same,Potency,SC27B,1.12 µM (active)
same,Potency,TAB109,1.58 µM (active)
same,Potency,TAB113,1.12 µM (active)
same,Potency,TAB165,0.794 µM (active)
same,Potency,W2,0.675 µM (active)
same,Potency,CRL-7250,18.8 µM (active)
same,Potency,HEK293,7.5 µM (active)
CC1CCc2c(N3CCC(O)CC3)c(F)cc3c(=O)c(C(=O)O)cn1c23 (stereo not given),Potency,PC26,inactive
same,Potency,PC49,inactive
same,max response,CRL-7250,-8.92%
same,max response,HaCat,-5.2%
COc1ccccc1N1CCN(CCCCNC(=O)c2ccc(-c3ccc(C(C)=O)cc3)cc2)CC1,Potency,PC26,inactive
same,Potency,PC49,inactive
same,Potency,SC27B,inactive
same,Potency,TAB109,inactive
same,Potency,TAB113,inactive
same,Potency,TAB165,inactive
same,Potency,W2,inactive
same,max response,CRL-7250,-9.94%
same,outcome,HaCat,inactive
CCN(CC)CCOc1ccc2c(c1)C(=O)c1cc(OCCN(CC)CC)ccc1-2,Potency,PC26,9.53 µM (active)
same,Potency,TAB109,5.01 µM (active)
same,Potency,TAB113,11.2 µM (active)
same,Potency,W2,13.5 µM (active)
same,Potency,CRL-7250,23.7 µM (active)
same,Potency,HEK293,7.5 µM (active)
CCN1CCCC(OC(=O)C(c2ccccc2)c2ccccc2)C1 (stereo not given),outcome,CRL-7250,inactive
same,max response,HaCat,-8.51%
COc1cc(C(=O)NCc2ccc(OCCN(C)C)cc2)cc(OC)c1OC,Potency,PC26,inactive
same,Potency,PC49,inactive
same,Potency,SC27B,inactive
same,Potency,TAB109,inactive
same,Potency,TAB113,inactive
same,Potency,TAB165,inactive
same,Potency,W2,inactive
same,max response,CRL-7250,-8.61%
same,max response,HaCat,4.17%
Cc1ccc2c(Br)cc(Br)c(O)c2n1,Potency,SC27B,11.2 µM (active)
same,Potency,TAB113,12.6 µM (active)
same,Potency,TAB165,6.31 µM (active)
same,Potency,CRL-7250,21.1 µM (active)
same,Potency,HEK293,8.41 µM (active)
O=C1OC(CN2CCOCC2)CN1/N=C/c1ccc([N+](=O)[O-])o1 (stereo not given),outcome,CRL-7250,inactive
same,max response,HaCat,2.11%
C[C@@H](O)[C@H]1C(=O)N2C(C(=O)O)=C(S[C@@H]3CN[C@H](CNS(N)(=O)=O)C3)[C@H](C)[C@H]12,Potency,PC26,inactive
same,Potency,PC49,inactive
same,Potency,SC27B,inactive
same,Potency,TAB109,inactive
same,Potency,TAB113,inactive
same,Potency,TAB165,inactive
same,Potency,W2,inactive
same,max response,CRL-7250,-1.21%
same,outcome,HaCat,inactive
CO[C@H]1C=CO[C@@]2(C)Oc3c(C)c(O)c4c(O)c(c(/C=N/N5CCN(C)CC5)c(O)c4c3C2=O)NC(=O)/C(C)=C\C=C[C@H](C)[C@H](O)[C@@H](C)[C@@H](O)[C@@H](C)[C@H](OC(C)=O)[C@@H]1C,max response,CRL-7250,1.9%
same,max response,HaCat,-21.6%
CCCCCCCCCCCCCCC[C@H](O)[C@@H](N)CO,max response,CRL-7250,-2.05%
same,max response,HaCat,-24.2%
CN1CCc2cccc3c2[C@H]1Cc1ccc(O)c(O)c1-3,Potency,PC26,15.1 µM (active)
same,Potency,TAB109,8.91 µM (active)
same,Potency,TAB165,7.08 µM (active)
same,Potency,W2,3.01 µM (active)
same,max response,CRL-7250,-21.4%
same,Potency,HEK293,23.7 µM (active)
C#C[C@]1(O)CC[C@H]2[C@@H]3[C@H](C)CC4=C(CCC(=O)C4)[C@H]3CC[C@@]21C,max response,CRL-7250,-3.96%
same,outcome,HaCat,inactive
Cc1ncc(CO)c(C=O)c1O,Potency,PC49,inactive
same,Potency,SC27B,inactive
same,Potency,TAB109,inactive
same,Potency,TAB113,inactive
same,Potency,TAB165,inactive
same,Potency,W2,inactive
same,max response,CRL-7250,-16.1%
same,max response,HEK293,-65.4%
COc1ccc(S(=O)(=O)N2c3ccc(Cl)cc3[C@@](O)(c3ccccc3Cl)[C@H]2C(=O)N2CCC[C@@H]2C(N)=O)cc1OC,max response,CRL-7250,-16.1%
same,max response,HaCat,-3.91%
NC(N)=NN=C(/C=C/c1ccc([N+](=O)[O-])o1)/C=C/c1ccc([N+](=O)[O-])o1,Potency,PC49,11.2 µM (active)
same,Potency,TAB109,7.08 µM (active)
same,Potency,TAB165,7.94 µM (active)
same,Potency,W2,2.39 µM (active)
same,Potency,CRL-7250,5.96 µM (active)
same,Potency,HEK293,4.73 µM (active)
COc1ccc(C(Cl)=C(c2ccc(OC)cc2)c2ccc(OC)cc2)cc1,Potency,PC26,inactive
same,Potency,TAB109,3.55 µM (active)
same,Potency,TAB165,2.51 µM (active)
same,outcome,CRL-7250,inactive
same,max response,HaCat,-3.14%
O=C(NC1CCN(CCc2c[nH]c3ccccc23)CC1)c1ccccc1,Potency,SC27B,inactive
same,Potency,TAB113,inactive
same,Potency,TAB165,inactive
same,max response,CRL-7250,-5.92%
same,outcome,HaCat,inactive
CN1CCN(C2=Nc3cc(F)ccc3Cc3ccccc32)CC1,Potency,PC26,inactive
same,Potency,PC49,inactive
same,Potency,TAB109,inactive
same,Potency,TAB113,inactive
same,Potency,W2,7.57 µM (active)
same,max response,CRL-7250,-25%
same,max response,HaCat,-42.8%
CCO[C@@H]1O[C@H](C(COCc2ccccc2)OCc2ccccc2)[C@H](OCc2ccccc2)[C@H]1O (stereo not given in full),Potency,HEK293,16.8 µM (active)
CCCN(CCc1cccs1)[C@H]1CCc2c(O)cccc2C1,Potency,PC26,6.75 µM (active)
same,Potency,PC49,11.2 µM (active)
same,Potency,SC27B,4.47 µM (active)
same,Potency,TAB109,7.08 µM (active)
same,Potency,TAB113,4.47 µM (active)
same,Potency,TAB165,4.47 µM (active)
same,Potency,W2,1.35 µM (active)
same,max response,CRL-7250,-5.8%
same,outcome,HaCat,inactive
CCCCCCCCCCCCOCCOCCOCCOCCOCCOCCOCCOCCOCCO,Potency,PC26,inactive
same,Potency,PC49,inactive
same,Potency,HEK293,7.5 µM (active)
same,max response,HaCat,0.283%
Cc1ccc(O)c([C@H](CCN(C(C)C)C(C)C)c2ccccc2)c1,Potency,PC26,4.78 µM (active)
same,Potency,PC49,3.16 µM (active)
same,Potency,SC27B,4.47 µM (active)
same,Potency,TAB109,3.55 µM (active)
same,Potency,TAB113,3.98 µM (active)
same,Potency,TAB165,2.24 µM (active)
same,Potency,W2,0.849 µM (active)
same,max response,CRL-7250,-4.37%
same,outcome,HaCat,inactive
O=C(O)C1(C(=O)O)CCC1.[NH2-].[NH2-].[Pt+2],Potency,PC26,inactive
same,Potency,PC49,inactive
same,Potency,SC27B,inactive
same,Potency,TAB109,inactive
same,Potency,TAB113,inactive
same,Potency,TAB165,inactive
same,max response,HEK293,1.14%
same,max response,HaCat,1.48%
C[N+]1(C)CCC(=C(c2ccccc2)c2ccccc2)CC1,Potency,PC26,inactive
same,Potency,PC49,inactive
same,Potency,SC27B,inactive
same,Potency,TAB109,inactive
same,Potency,TAB113,inactive
same,Potency,W2,inactive
same,max response,CRL-7250,-1%
same,outcome,HaCat,inactive
CN(CCCN1c2ccccc2CCc2ccccc21)CC(=O)c1ccc(Cl)cc1,Potency,SC27B,10 µM (active)
same,Potency,TAB109,7.94 µM (active)
same,Potency,TAB113,10 µM (active)
same,Potency,TAB165,8.91 µM (active)
same,Potency,W2,3.38 µM (active)
same,max response,CRL-7250,-9.87%
same,max response,HaCat,-17.1%
